The panel holds about 79,000 compounds, 15% with a hit somewhere; the sample as a whole holds those more often. Cut-off read from the data, not from the text of the source: active = growth inhibition above about 70%; inactive = the rest.
Experiments:
[1] = NCI Yeast Anticancer Drug Screen. Data for the rad50 strain (AID 155);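 note: 0% = growth of vehicle-only cultures of the same strain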; settings: S. cerevisiae rad50 strain growth inhibition; at 50.0 µM; stronger effect = higher value
In short: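 Relative growth inhibition (compound vs vehicle) was measured in yeast with a defined repair-gene alteration.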

[2] = NCI Yeast Anticancer Drug Screen. Data for the mec2-1 strain (AID 157); settings: S. cerevisiae mec2-1 strain, at 50.0 µM, stronger effect = higher value
In short: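 Test agents were screened against the mec2-1 yeast strain, with defined DNA repair or cell cycle alteration. Growth was scored as inhibition against vehicle-only controls.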

[3] = NCI Yeast Anticancer Drug Screen. Data for the sgs1 mgt1 strain (AID 161);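 note: 0% = growth of cultures given vehicle only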; settings: S. cerevisiae sgs1 mgt1 strain, at 50.0 µM, stronger effect = higher value
In short: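 Inhibition of yeast growth, normalised to vehicle-treated controls, is reported for a strain bearing genetic alterations in DNA damage repair.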

[4] = NCI Yeast Anticancer Drug Screen. Data for the cln2 rad14 strain (AID 165);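 note: 0% = growth equal to vehicle treated cultures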; settings: S. cerevisiae cln2 rad14 strain, at 50.0 µM, stronger effect = higher value
In short: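 Growth of compound-exposed yeast (cln2 rad14 genotype) measured and expressed as inhibition relative to vehicle.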

[5] = NCI Yeast Anticancer Drug Screen. Data for the bub3 strain (AID 167); settings: S. cerevisiae bub3 mutant strain, at 50.0 µM, stronger effect = higher value
In short: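 Screening used yeast with an engineered genetic alteration affecting cell cycle control. Compound-exposed cultures were compared with vehicle cultures, and reduced growth was taken as inhibition.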

[6] = NCI Yeast Anticancer Drug Screen. Data for the mlh1 rad18 strain (AID 175); settings: S. cerevisiae mlh1 rad18 strain growth inhibition; at 50.0 µM; stronger effect = higher value
In short: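 In this whole-cell yeast screen, a strain with altered DNA damage repair is challenged with compound, and its growth is measured against matched vehicle-treated controls.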

Measured: growth inhibition

C=CCC(=S)NCCc1c[nH]c2ccccc12
inactive: [1] -12.2% | [2] 2.4% | [3] -5.5% | [4] 2.55% | [5] 11.8% | [6] -18.9%

Cc1cc(C)c(N(C)C(=O)CCC(=O)O)c(Br)c1
inactive: [1] 3.1% | [2] -3.05% | [3] -13.2% | [4] 0.05% | [5] 9% | [6] -6.45%

NC(=O)NC(=O)NCc1ccccc1
inactive: [1] -1.35% | [2] 0.35% | [3] -12.8% | [4] -7.65% | [5] 6.6% | [6] -4.9%

O=C(O)c1c2c(cc3c(=O)c4ccccc4[nH]c13)CCCC2
inactive: [1] -5.65% | [2] -16.4% | [3] 18.7% | [4] 7.25% | [5] -15.7% | [6] 5.2%

COc1cc(C2C3=C(COC3=O)Oc3cc4c(cc32)OCO4)cc(OC)c1OC (configuration not stated)
inactive: [1] -3.15% | [2] 24.1% | [3] -8.35% | [4] 14.2% | [5] -12.2% | [6] 3.5%

c1ccc(-c2nnc(-c3ccccn3)c3c2C[C@@H]2C[C@@H]4Cc5c(-c6ccccn6)nnc(-c6ccccn6)c5[C@@H]4[C@H]32)nc1
inactive: [1] -4.95% | [2] 0.1% | [3] -16.4% | [4] 9.25% | [5] 10.3% | [6] -17.4%

NC(=O)CSCC(=O)O
inactive: [1] -5.9% | [2] -6.2% | [3] 14.5% | [4] -0.15% | [5] -23.2% | [6] -14.1%

NC(=O)c1ccccc1N1CCCCC1
inactive: [1] 16.7% | [2] -0.2% | [3] 36% | [4] 21.5% | [5] 32.5% | [6] 22.4%

OCCOc1ccccc1-c1ccccc1
inactive: [1] -28.6% | [2] -14.3% | [3] -15.5% | [4] -14% | [5] -29.5% | [6] -7.65%

O=C(c1ccc(C2CCCCC2)cc1)C(C(c1ccccc1)N1CCOCC1)N1CCOCC1 (configuration not stated)
inactive: [1] -54.7% | [2] -16.6% | [3] -19.9% | [4] -10.6% | [5] -3.75% | [6] 23.9%

COc1ccc(S(=O)(=O)N/N=C\c2cc(I)cc(I)c2O)cc1
inactive: [1] 27.9% | [2] 7.9% | [3] 25.2% | [4] 14.6% | [5] -1.8% | [6] 5.1%

CN(C)c1nc(Cl)c2c(-c3ccccc3)c(-c3ccccc3)oc2n1
inactive: [1] -0.6% | [2] 3% | [3] 10.5% | [4] 16.1% | [5] 24.6% | [6] -25.1%

CC(=O)NC(CC(=O)O)C(=O)Nc1ccccc1 (configuration not stated)
inactive: [1] 13.8% | [2] 36.8% | [3] 16.6% | [4] 13.6% | [5] 8.9% | [6] 13.4%

Cc1cc2c(cc1C=O)C(C)(C)CCC2
inactive: [1] 9.75% | [2] 0.85% | [3] -6.85% | [4] -32.2% | [5] 2.85% | [6] 26.2%

Cc1cc(N)ccc1[N+](=O)[O-]
inactive: [1] 2.2% | [2] 31% | [3] 9% | [4] -29.1% | [5] 11.7% | [6] 1.75%

C1=CC(=P(c2ccccc2)(c2ccccc2)c2ccccc2)C=C1
inactive: [1] 20.4% | [2] 25.1% | [3] 10.4% | [4] 38.8% | [5] 4.3% | [6] 34%

CCO/C=C1/N=C(Cc2ccccc2)OC1=O
inactive: [1] 18.4% | [2] -2.05% | [3] 7.65% | [4] 23.4% | [5] 3.65% | [6] 13%

CCCCOCCOCCOC(=O)c1ccc(C)cc1
inactive: [1] 3.9% | [2] -11% | [3] -13.8% | [4] -49.9% | [5] 46% | [6] 11%

COc1cccc(N2C(=O)C3c4[nH]c5ccc(C)cc5c4C4CCC(C(C)(C)C)CC4C3C2=O)c1 (configuration not stated)
inactive: [1] 12.7% | [2] -20.1% | [3] 13% | [4] 2.55% | [5] 1.4% | [6] -5.55%

CN1C(=O)/C(=N/N(c2ccccc2)c2ccccc2)c2ccccc21
inactive: [1] -5.4% | [2] 26.6% | [3] -3.85% | [4] -3.55% | [5] 21.2% | [6] 5.5%

c1ccc(OC23CC4CC(CC(C4)C2)C3)cc1
inactive: [1] -9.45% | [2] -5% | [3] -5.2% | [4] 42.8% | [5] -18.8% | [6] -21.6%

CC(C(=O)n1c2ccccc2c2ccccc21)N(c1ccccc1)c1ccccc1 (configuration not stated)
inactive: [1] -16.8% | [2] -15.1% | [3] -30.2% | [4] 9.15% | [5] -29.4% | [6] -19.6%

CCCCOC(=O)c1c(C)c(C)cc(C)c1C
inactive: [1] 18.4% | [2] -7.1% | [3] 6.3% | [4] 12.5% | [5] 5.75% | [6] -9.95%

CCCCCCCCCCCCCCCCCCCCCCCC
inactive: [1] 0.1% | [2] 2.3% | [3] 18.7% | [4] -53% | [5] 21.7% | [6] -13.2%

c1ccc2c(c1)CCC(C1=NC3CCCCC3N1)=N2 (configuration not stated)
inactive: [1] -1.25% | [2] 3.7% | [3] 1.1% | [4] -47.3% | [5] 6.3% | [6] 1.85%

C1CCC(N=C2N(C3CCCCC3)C(=NC3CCCCC3)N2C2CCCCC2)CC1
inactive: [1] 4.7% | [2] -28.3% | [3] -7.2% | [4] -19.6% | [5] -20.6% | [6] -4.35%

C/C(=N/Nc1ccc([N+](=O)[O-])cc1[N+](=O)[O-])c1ccccc1
inactive: [1] -4.25% | [2] -13.2% | [3] -12.7% | [4] -13.8% | [5] 1% | [6] -11%

COc1ccc(C(=CCC(C)C2CCC3[C@@H]4C(OC(C)=O)CC5CC(OC(C)=O)CC[C@]5(C)C4CC(OC(C)=O)[C@]23C)c2ccc(OC)cc2)cc1 (some centres not stated)
inactive: [1] 1.2% | [2] 1.4% | [3] -7.9% | [4] 13.5% | [5] 24.1% | [6] -6.05%

CN1C(=O)N/C(=C\c2ccc(S(=O)(=O)N/N=C/c3ccccc3)cc2)C1=O
inactive: [1] 16.4% | [2] 44.9% | [3] 20.1% | [4] -2.55% | [5] 2.75% | [6] 39.9%

CCCCC1(CC)COC2(CCCCC2)OC1
inactive: [1] 17.1% | [2] 37% | [3] 13.3% | [4] -22.2% | [5] 6.85% | [6] 6.95%

Nc1c(-c2ccccc2[N+](=O)[O-])nc2ccccn12
inactive: [1] -16.1% | [2] -43.5% | [3] -49.3% | [4] -2.15% | [5] -19.2% | [6] -21.1%

CC1=CCCCC1O (configuration not stated)
inactive: [1] -7.15% | [2] 10.6% | [3] -6.7% | [4] 4.55% | [5] 14.1% | [6] -0.6%

CC(C)=Cc1ccccc1C1(C)C(c2ccccc2)=C1c1ccccc1
inactive: [1] -3.35% | [2] 8.6% | [3] -9.25% | [4] 26.1% | [5] -0.3% | [6] -3.6%

Cc1ccc(OC/C=C/CS(=O)(=O)c2ccc(C)cc2)cc1
inactive: [1] -11.6% | [2] 10.3% | [3] 5.65% | [4] -23.2% | [5] -12.7% | [6] -28.6%

CC(C)SCCO
inactive: [1] -2.55% | [2] 10.2% | [3] 7.6% | [4] -9.65% | [5] -26.6% | [6] -13.4%

Nc1ncnc(N)c1NC(=O)c1ccc(CCc2ccccc2)c(Cl)c1
inactive: [1] -3.9% | [2] 37.1% | [3] 21.6% | [4] -14.2% | [5] 4.1% | [6] -4.35%

CC(C)OP(=O)(O)CCl
inactive: [1] -16.9% | [2] -12.6% | [3] -24.4% | [4] -11.4% | [5] -13.6% | [6] -26.3%

CCN(CC)CC1CO1 (configuration not stated)
inactive: [1] -8.15% | [2] -12.1% | [3] 3.35% | [4] -3.5% | [5] -11.7% | [6] 9.2%

CCOC(=O)C(=O)C1CCCC1=O (configuration not stated)
inactive: [1] -6.9% | [2] -6.65% | [3] 2.25% | [4] -0.7% | [5] 1.7% | [6] -0.6%

Clc1ccc(-c2onc3ccc(Br)cc23)cc1
inactive: [1] -6.65% | [2] -12.3% | [3] -1.15% | [4] -17.9% | [5] -0.75% | [6] 8.5%

C=C1C(=O)OC2(C)CCC1CC1OC1(C)CCC=C(C)CCC2O (configuration not stated)
inactive: [1] 3.7% | [2] -39.1% | [3] 17.4% | [4] 8% | [5] -17.7% | [6] -39.5%

O=C1NN=C(C(O)c2ccccc2)C1(O)c1ccccc1 (configuration not stated)
inactive: [1] 8.3% | [2] -6.25% | [3] -0.65% | [4] 0.2% | [5] 2.5% | [6] 17.8%

Reference: PubChem BioAssay (NCI)
